Screening data from PubChem BioAssay.
A selection: hits, their analogues and other compounds. The true share with any hit is near 5.2%.
Tau ThT inhib = blocks human tau fibril formation measured by thioflavin T; P10636; recombinant tau K18 P301L, heparin-induced fibrillization, ThT fluorescence; Potency, µM (doses to about 57.4 µM), most hits filed as inhibitors; hit rate 2.1% among 270,000; note: nearly all actives have a fitted effect of over 55% in size
Target sequence (P10636 561-689 P618L limits assumed): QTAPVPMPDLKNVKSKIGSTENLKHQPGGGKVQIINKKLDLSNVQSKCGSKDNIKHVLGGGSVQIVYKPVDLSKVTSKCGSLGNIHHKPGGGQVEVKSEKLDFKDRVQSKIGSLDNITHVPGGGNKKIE
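Aggregation was driven by heparin (20 uM final) acting on recombinant tau […] bearing P301L in 100 mM sodium acetate pH 7; fibrils were detected with Thioflavin T.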
Tau FP inhib = blocks human tau fibril formation measured by polarization; Potency, µM (titrated, usually from 57.7 µM), hits mostly inhibitors; hit rate 0.39% among 280,000; K18 P301L tau heparin fibrillization, Alexa594 FP, 6 h; P10636; AID 1468; note: nearly all actives have a fitted effect of over 55% in size
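K18 P301L tau (15 uM unlabeled/0.24 uM Alexa 594-labeled, final) + compound + heparin 20 uM final; 100 mM NaOAc pH 7; 6 hr 37 C; ThT 30 uM final added, 1 hr RT; FP ex 555/em 632 nm.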
Sfp inh = Sfp phosphopantetheinyl transferase inhibition | Q9F4F7 | Biochemical Sfp PPTase activity, qHTS | Potency, µM, usual class: inhibitors | hit rate 3.5% among 310,000;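 note: the enzyme is Sfp with the accession as filed and its product quenches rhodamine fluorescence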
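After 15 min at room temperature with compound, 15 nM Sfp received 5 uM rhodamine-CoA plus 12.5 uM BHQ-2-ybbR (50 mM Hepes pH 7.6, 10 mM MgCl2). Rate came from the fluorescence difference over 30 min, ex 525/em 598 nm.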
Tau fluor cs = counter-screen for tau fibril formation inhibitors; tau K18 P301L (four-repeat tau fragment) Alexa594 fluorescence, heparin fibrillization; Potency, µM (doses to about 57.7 µM); hit rate 0.93% among 280,000; note: nearly all actives have a fitted effect of over 55% in size
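Human K18 P301L tau (15 uM unlabeled plus 0.24 uM Alexa 594-labeled, final) in 100 mM sodium acetate pH 7 was mixed with compound and 20 uM heparin and incubated 6 hr at 37 C.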
FBPA coupling cs = inhibits coupling enzyme system, counter-screen for aldolase hits; coupling enzyme system counterscreen, AmpLite Red fluorescence; hit rate 0.67% among 290,000; activity change, negative = inhibition, % at 58.2 µM, hits read low; in the data active = activity change below about -30%
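Activity here indicates interference with the coupling reaction, not aldolase inhibition. Compounds at 57.5 uM final met coupling enzymes for 10 min at RT; substrate and AmpLite Red detection followed, with a 525/598 nm fluorescence read after 20 min.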
A number is an active result; . = inactive; ? = inconclusive; / = not tested or not shown; [ ] = remark or other dose. Unless noted, calls come from the whole dose curve; as a rule, active = well fitted curve in the direction sought with a large enough effect; inconclusive = small, poorly fitted or top-dose-only effect, or another doubt; inactive = no such curve, though single readings can be large; an effect the other way counts as inactive or inconclusive.

SMILES	Tau ThT inhib	Tau FP inhib	Sfp inh	Tau fluor cs	FBPA coupling cs
Cc1ccc(NC(=O)Nc2nnc(SCC(=O)N(C(C)C)C(C)C)s2)cc1	.	?	/	?	/
COc1ccc(C(c2c[nH]c3ccccc23)c2c[nH]c3ccccc23)cc1O	?	?	.	14µM[quencher]	.
CN(C)/C=N/C(=S)Nc1ccccc1F	.	.	.	.	.
Cc1ccc(F)c(C2C3C=CCCC3(C)C(=O)N2Cc2ccccc2)c1 (stereo not drawn)	/	/	28.2µM	/	.
CC(/C=C1\SC(=S)N(NC(=O)c2ccncc2)C1=O)=C\c1ccccc1	10µM	.	45µM	?	.
Cc1ccc(C)c(S(=O)(=O)Nc2ccc(O)c3ccccc23)c1	/	/	70.8µM	/	.
COc1ccccc1COn1c(=O)c(-c2ccco2)[n+]([O-])c2ccccc21	?	.	50.1µM	.	.
CCCNC(=O)COC(=O)/C=C/c1ccco1	.	.	?	.	.
O=C(NCc1ccc2c(c1)OCO2)c1ccc(C2SCC(=O)N2Cc2ccco2)cc1 (stereo not drawn)	.	.	35.5µM	.	.
COc1cccc(Cn2cnc3c2c(=O)n(C)c(=O)n3C)c1	.	.	/	.	/
CC1=CC(C#N)(C#N)C(C#N)(C#N)C(c2ccccc2)N1 (stereo not drawn)	?	.	.	.	.
Cc1cccc2nc(CSCc3ccco3)cn12	?	.	32µM	.	.
CCc1ccc2[nH]c(=O)c(C(c3nnnn3Cc3ccco3)N3CCC(C)CC3)cc2c1 (stereo not drawn)	.	.	.	.	.
O=C(O/N=C1/CCSc2ccccc21)c1ccccc1	?	.	79µM	.	.
Cc1cccc2sc(N(CCCN(C)C)C(=O)c3ccc(S(=O)(=O)N4CCc5ccccc5C4)cc3)nc12	/	/	.	/	.
COc1ccc(CNC(=O)CCS(=O)(=O)c2cc(Br)cc3c2N(C(=O)C2CC2)CC3)cc1	.	.	/	.	/
CCOc1ccc(CNC(=O)c2ccc3c(c2)c(C)c(C)n3Cc2ccc(Cl)cc2)cc1	.	.	/	.	/
COc1ccccc1-c1cn[nH]c1-c1ccc(OCc2ccc([N+](=O)[O-])cc2)cc1O	.	?	.	.	.
CCOc1ccc(C2C(C(=O)c3ccc(C)o3)=C(O)C(=O)N2c2nc(C)c(C(=O)OC)s2)cc1 (stereo not drawn)	/	/	50µM	/	.
Cc1cccc(NC(=O)Cn2nnc(C(=O)Nc3ccccc3Br)c2N)c1C	.	.	/	.	/
CC(=O)c1ccc(N2CCN(c3ccc(S(=O)(=O)NCCCN(C)C)cc3[N+](=O)[O-])CC2)cc1	10µM	.	.	.	.
COc1cccc(N2CCN(c3ncnc4c3[nH]c3ccccc34)CC2C)c1 (stereo not drawn)	?	?	.	14µM[quencher]	.
O=C(Nc1ccc(N2CCCCC2)cc1)c1ccc2ccccc2n1	13µM	.	?	?	.
Cc1cc(C)cc(NC(=O)c2cc(S(=O)(=O)N3CCCC3)ccc2F)c1	.	.	/	.	/
CCCC(=O)Nc1nc(C)c(-c2csc(Nc3ccc(Cl)cc3)n2)s1	13µM	.	.	14µM[quencher]	.
SMILES	Tau ThT inhib	Tau FP inhib	Sfp inh	Tau fluor cs	FBPA coupling cs
O=S(=O)(O)c1ccc2c(c1)-c1nc-2nc2[nH]c(nc3nc(nc4[nH]c(n1)c1ccc(S(=O)(=O)O)cc41)-c1ccc(S(=O)(=O)O)cc1-3)c1ccc(S(=O)(=O)O)cc21	/	/	?	/	.
Nc1ccc(-c2nc3ccc([N+](=O)[O-])cc3[nH]2)cc1	13µM	.	.	?	.
CCC(=O)NC1=C(NC(C)c2ccccc2)C(=O)c2ccccc2C1=O (stereo not drawn)	?	.	.	.	-46
Oc1ccc2ccccc2c1CNc1cnc2ccccc2c1	?	.	28.2µM	?	-45.6
CCN1CCN(c2cc(C)c3cc(NC(=O)Cc4ccc(OC)c(OC)c4)ccc3n2)CC1	?	.	.	.	.
COc1ccccc1CNC(=O)CCn1nc(C)c2c(C)n(-c3ccccc3)nc2c1=O	.	.	/	.	/
Cc1ccc(C)c(NC(=O)C2CCCN2S(=O)(=O)c2ccc3c(c2)CCCC(=O)N3)c1 (stereo not drawn)	.	.	/	.	/
COc1ccc2[nH]cc(CCn3ccc(O)c(C/C=C/c4ccccc4)c3=O)c2c1	?	?	.	25µM[quencher]	.
O=C(Nc1ccc2oc(-c3cccc4c(Br)cccc34)nc2c1)c1ccc(F)cc1	.	?	/	.	/
CC1CCCCN1S(=O)(=O)c1ccc(C(=O)Nc2ccccc2-c2nc3ccccc3[nH]2)cc1 (stereo not drawn)	.	14µM	.	?	.
Cc1ccc(/C=C/C(=O)N2CCN(Cc3ccccc3)CC2)o1	?	.	.	.	.
COc1ccc(-n2cc3c(c2-c2cccc(Br)c2)c(=O)n(C)c(=O)n3C)cc1OC	.	.	/	.	/
